Assay results published in PubChem BioAssay (NCI).
About 83,000 compounds went through this panel and 20% of them were active in at least one assay; those are over-represented in the sample as a whole.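 Method: cells in 96-well plates; compound added at one concentration; 48 h incubation; percent growth measured; values under 10 scored active.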 Active and inactive are the calls of the source.

Tests used:
Experiment in all cases: NCI-60 one-dose screen, 48 h (100 = growth as untreated, 0 = no growth, -100 = all killed)
Conditions in all cases: 10 µM unless noted
NCI-H23 lung = test system: NCI-H23 lung
NCI-H226 lung = test system: NCI-H226 lung
NCI-H322M lung = test system: NCI-H322M lung
HOP-62 NSCLC = test system: HOP-62 NSCLC
NCI-H460 lung = test system: NCI-H460 lung
HOP-92 NSCLC = test system: HOP-92 NSCLC
NCI-H522 lung = test system: NCI-H522 lung
A549/ATCC NSCLC = test system: A549/ATCC NSCLC
786-0 renal = test system: 786-0 renal
DU-145 prostate = test system: DU-145 prostate
K-562 leukemia = test system: K-562 leukemia
MDA-MB-231 breast = test system: MDA-MB-231 breast
RXF 393 renal = test system: RXF 393 renal
SF-268 CNS = test system: SF-268 CNS
SF-539 CNS = test system: SF-539 CNS
UACC-257 melanoma = test system: UACC-257 melanoma
M14 melanoma = test system: M14 melanoma
MALME-3M melanoma = test system: MALME-3M melanoma
SF-295 CNS = test system: SF-295 CNS

Measured: growth

CCCCN(CCCC)CCCn1c(=O)c2sc3ncccc3c2n2nnc(-c3ccccc3)c12
inactive: NCI-H23 lung 101% | NCI-H226 lung 105% | NCI-H322M lung 103% | HOP-62 NSCLC 105% | NCI-H460 lung 105% | HOP-92 NSCLC 74.8% | NCI-H522 lung 89.5% | A549/ATCC NSCLC 102% | 786-0 renal 108% | DU-145 prostate 114% | K-562 leukemia 108% | MDA-MB-231 breast 93.8% | RXF 393 renal 111% | SF-268 CNS 112% | SF-539 CNS 99.6% | UACC-257 melanoma 104% | M14 melanoma 107%

O=C(/C=C/C12c3ccccc3C(c3ccccc31)C1C(=O)N(c3ccccc3)C(=O)C12)c1ccc(Cl)cc1 (configuration not stated)
active: NCI-H226 lung -10% | NCI-H460 lung -17.5% | 786-0 renal 8.93% | MALME-3M melanoma -32.7% | MDA-MB-231 breast -11.8% | RXF 393 renal -71.2% | SF-295 CNS 6.27% | SF-539 CNS 0.701%
inactive: NCI-H23 lung 17.2% | NCI-H322M lung 35.3% | HOP-62 NSCLC 23.5% | HOP-92 NSCLC 39.1% | NCI-H522 lung 10.1% | A549/ATCC NSCLC 25.1% | DU-145 prostate 21.8% | K-562 leukemia 18.2% | SF-268 CNS 43% | UACC-257 melanoma 20.2% | M14 melanoma 30%

Nc1nc(I)c2ncn(C3OC(CO)C(O)C3O)c2n1 (configuration not stated)
inactive: NCI-H23 lung 112% | NCI-H226 lung 91.6% | NCI-H322M lung 105% | HOP-62 NSCLC 95.8% | NCI-H460 lung 110% | HOP-92 NSCLC 223% | NCI-H522 lung 88.9% | A549/ATCC NSCLC 103% | 786-0 renal 103% | DU-145 prostate 107% | K-562 leukemia 118% | MALME-3M melanoma 142% | MDA-MB-231 breast 101% | RXF 393 renal 78.4% | SF-268 CNS 107% | SF-539 CNS 102% | UACC-257 melanoma 103% | M14 melanoma 102%

CSc1nc(N)c(CNC(C)c2ccccc2)c(=O)n1C (configuration not stated)
inactive: NCI-H23 lung 97.4% | NCI-H226 lung 91.4% | NCI-H322M lung 169% | HOP-62 NSCLC 95% | NCI-H460 lung 105% | HOP-92 NSCLC 89% | NCI-H522 lung 94.3% | A549/ATCC NSCLC 97.7% | 786-0 renal 90.2% | DU-145 prostate 118% | K-562 leukemia 96.2% | MDA-MB-231 breast 114% | RXF 393 renal 98.9% | SF-268 CNS 106% | SF-295 CNS 117% | SF-539 CNS 94.9% | UACC-257 melanoma 90.2% | M14 melanoma 97.5%

NC(=O)c1c(NC(=O)c2ccc(C(F)(F)F)cc2Cl)sc2c1CCC(=O)C2
active: NCI-H23 lung -7.98% | NCI-H226 lung -22.6% | HOP-62 NSCLC 1.14% | NCI-H460 lung 0.92% | HOP-92 NSCLC -61.7% | NCI-H522 lung -25.6% | A549/ATCC NSCLC 9.42% | K-562 leukemia -11.7% | MALME-3M melanoma -24.7% | MDA-MB-231 breast -55.3% | RXF 393 renal -39% | SF-268 CNS -2.06% | SF-295 CNS -27.2% | SF-539 CNS -84.8% | UACC-257 melanoma -22.4% | M14 melanoma -30.1%
inactive: NCI-H322M lung 14% | 786-0 renal 17.1% | DU-145 prostate 18.9%

CC(C)CCC[C@@H](C)[C@H]1CCC2C3=CCC4C(=O)C=CC(=O)C4C3CC[C@@]21C (some centres not stated)
inactive: NCI-H226 lung 42% | NCI-H322M lung 42.6% | HOP-62 NSCLC 12.1% | DU-145 prostate 26.6% | MDA-MB-231 breast 28.6% | SF-268 CNS 20.4% | M14 melanoma 17.5%
active: NCI-H23 lung 8.4% | NCI-H460 lung 2.88% | HOP-92 NSCLC -28.9% | NCI-H522 lung -46.1% | A549/ATCC NSCLC 8.75% | 786-0 renal -5.66% | K-562 leukemia 9.94% | RXF 393 renal -66.6% | SF-295 CNS -61.2% | SF-539 CNS -25.6% | UACC-257 melanoma -3.37%

C=CC(=O)N[C@@H](Cc1ccc(-c2cc(Cl)cc(Cl)c2)cc1)[C@@H](O)[C@H](O)C(=O)O
inactive: NCI-H23 lung 99.9% | NCI-H226 lung 84.9% | NCI-H322M lung 105% | HOP-62 NSCLC 79% | NCI-H460 lung 105% | HOP-92 NSCLC 93.9% | NCI-H522 lung 67.7% | A549/ATCC NSCLC 79% | 786-0 renal 98.6% | DU-145 prostate 109% | K-562 leukemia 101% | MALME-3M melanoma 96.6% | MDA-MB-231 breast 104% | SF-268 CNS 101% | SF-295 CNS 100% | SF-539 CNS 94.9% | M14 melanoma 99.4%

O=C1CSC(c2ccccc2O)N1c1nnc(Cn2cnnc2)o1 (configuration not stated)
inactive: NCI-H23 lung 77.3% | NCI-H226 lung 78.5% | NCI-H322M lung 87.3% | HOP-62 NSCLC 78.7% | NCI-H460 lung 86.9% | HOP-92 NSCLC 53.9% | NCI-H522 lung 98.1% | A549/ATCC NSCLC 97.7% | 786-0 renal 25.8% | DU-145 prostate 105% | K-562 leukemia 82.6% | MALME-3M melanoma 96.2% | MDA-MB-231 breast 73.7% | SF-268 CNS 82.9% | SF-295 CNS 94% | SF-539 CNS 89.7% | UACC-257 melanoma 96.4% | M14 melanoma 69%

CC(C)OCCCNCC(=O)Nc1ccc(S(=O)(=O)c2ccc(NC(=O)CNCCCOC(C)C)cc2)cc1
inactive: NCI-H23 lung 101% | NCI-H226 lung 104% | NCI-H322M lung 118% | HOP-62 NSCLC 85.9% | NCI-H460 lung 94.9% | HOP-92 NSCLC 50.2% | NCI-H522 lung 93.3% | A549/ATCC NSCLC 106% | 786-0 renal 93.5% | DU-145 prostate 113% | K-562 leukemia 36.8% | MALME-3M melanoma 99.7% | MDA-MB-231 breast 50.9% | RXF 393 renal 92.8% | SF-268 CNS 106% | SF-539 CNS 79.4% | UACC-257 melanoma 106% | M14 melanoma 100%

CC(/C=N/NC(=O)c1cc(-c2ccco2)[nH]n1)=C\c1ccccc1
inactive: NCI-H23 lung 93% | NCI-H226 lung 88.5% | NCI-H322M lung 93.3% | HOP-62 NSCLC 95.4% | NCI-H460 lung 127% | HOP-92 NSCLC 57.6% | NCI-H522 lung 110% | A549/ATCC NSCLC 105% | DU-145 prostate 101% | K-562 leukemia 86.6% | MALME-3M melanoma 91.3% | MDA-MB-231 breast 102% | SF-268 CNS 93.9% | SF-295 CNS 69.9% | SF-539 CNS 102% | UACC-257 melanoma 89.9% | M14 melanoma 95%
active: 786-0 renal -91.2%

CCOC(=O)Cc1csc2nc(-c3ccccc3)nn12
inactive: NCI-H23 lung 97.9% | NCI-H226 lung 101% | NCI-H322M lung 125% | HOP-62 NSCLC 103% | NCI-H460 lung 108% | HOP-92 NSCLC 79.1% | NCI-H522 lung 103% | A549/ATCC NSCLC 105% | 786-0 renal 92% | DU-145 prostate 108% | K-562 leukemia 128% | MDA-MB-231 breast 104% | RXF 393 renal 110% | SF-268 CNS 105% | SF-295 CNS 127% | SF-539 CNS 95.6% | UACC-257 melanoma 119% | M14 melanoma 104%

CSc1ccc(Cl)c(C(=O)Nc2sccc2C(N)=O)c1
inactive: NCI-H23 lung 97.9% | NCI-H226 lung 79.9% | NCI-H322M lung 124% | HOP-62 NSCLC 107% | NCI-H460 lung 101% | HOP-92 NSCLC 75.6% | NCI-H522 lung 92.2% | A549/ATCC NSCLC 85.6% | 786-0 renal 94.2% | DU-145 prostate 102% | K-562 leukemia 110% | MALME-3M melanoma 141% | MDA-MB-231 breast 99% | RXF 393 renal 60.2% | SF-268 CNS 93.7% | SF-295 CNS 123% | SF-539 CNS 99.8% | UACC-257 melanoma 104% | M14 melanoma 123%

CN1CCN(CCCOc2ccc3nc(Nc4cc(Cl)cc(Cl)c4)ccc3c2)CC1
active: NCI-H23 lung -40.7% | NCI-H226 lung -9.2% | NCI-H322M lung -55.5% | HOP-62 NSCLC -87.5% | NCI-H460 lung -76.2% | HOP-92 NSCLC -27% | NCI-H522 lung -81.4% | A549/ATCC NSCLC -81% | 786-0 renal -75.6% | DU-145 prostate -84.1% | K-562 leukemia -61.8% | MALME-3M melanoma -54.4% | MDA-MB-231 breast -73.2% | RXF 393 renal -60.6% | SF-268 CNS -78.9% | SF-295 CNS -75.9% | SF-539 CNS -86.5% | UACC-257 melanoma -81.5% | M14 melanoma -62.2%

C=C(CNCCc1ccc(O)cc1)[C@@H]1CC[C@]2(COC3CCCCO3)CC[C@]3(C)[C@H](CC[C@@H]4[C@@]5(C)CCC(N)C(C)(C)[C@@H]5CC[C@]43C)[C@@H]12 (some centres not stated)
active: NCI-H23 lung -89.1% | NCI-H226 lung -59.1% | NCI-H322M lung -95.1% | HOP-62 NSCLC -91.4% | NCI-H460 lung -84.2% | HOP-92 NSCLC -73.9% | NCI-H522 lung -84.3% | A549/ATCC NSCLC -86.2% | 786-0 renal -79.4% | DU-145 prostate -88.9% | K-562 leukemia -73% | MALME-3M melanoma -83.9% | MDA-MB-231 breast -92.2% | RXF 393 renal -83.9% | SF-268 CNS -71.6% | SF-295 CNS -88% | SF-539 CNS -94.9% | UACC-257 melanoma -80.7% | M14 melanoma -88.6%

CCCn1nc(-c2ccccc2)c2c(-c3ccccc3)onc2c1=O
inactive: NCI-H23 lung 85.6% | NCI-H226 lung 87.5% | NCI-H322M lung 95.4% | HOP-62 NSCLC 74.2% | NCI-H460 lung 98.1% | HOP-92 NSCLC 75.6% | NCI-H522 lung 62.6% | A549/ATCC NSCLC 89% | 786-0 renal 94.1% | DU-145 prostate 104% | K-562 leukemia 29.1% | MALME-3M melanoma 96.5% | MDA-MB-231 breast 81.6% | RXF 393 renal 90.2% | SF-268 CNS 89.2% | SF-295 CNS 74.3% | SF-539 CNS 85% | UACC-257 melanoma 112% | M14 melanoma 57.2%

COc1ccc(CN2C(=O)/C(=C\c3cc(OC)c(OC)c(OC)c3)c3ccccc32)cc1
active: NCI-H23 lung -8.08% | HOP-62 NSCLC -33% | NCI-H460 lung -53% | HOP-92 NSCLC 0.884% | NCI-H522 lung -54.1% | A549/ATCC NSCLC 9.31% | 786-0 renal 1.15% | DU-145 prostate 9.87% | K-562 leukemia 5.28% | MDA-MB-231 breast 5.55% | RXF 393 renal -69.6% | SF-295 CNS -46% | SF-539 CNS -84.9% | UACC-257 melanoma -9.5% | M14 melanoma -32%
inactive: NCI-H226 lung 11.8% | NCI-H322M lung 19.6% | SF-268 CNS 10.4%
